Compound activity deposited in PubChem BioAssay by National Center for Advancing Translational Sciences (NCATS).
In the library only some 2.3% were active in any assay of this set; here they are far more common.
Nrf2 activator = activators of Nrf2 (ARE) signaling. AREc32 ARE-luciferase reporter (MCF7-derived line), luminescence, 24 h. Potency, µM (highest dose often 46.1 µM), hits mostly activators. 0.31% of 410,000 active; also: nearly all actives have a fitted effect of over 65% in size
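Luminescent ARE reporter assay in AREc32_Fluc cells: overnight plating at 37 deg C, 24 hr compound incubation, Steady-Glo added, 30 min RT before reading.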
A549 tox-1 = A549 cytotoxicity, counter-screen for Nrf2 inhibitors. A549 ARE-Fluc cells, CellTiter-Fluor viability, 18-24 h. Potency, µM (titrated, usually from 46 µM), most hits filed as inhibitors. 0.16% of 390,000 active
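A549 ARE_Fluc cells in 5% FBS OPTI-MEM were exposed to compounds in concentration-response for 18-24 h at 37 deg C. Viability was read by CellTiter-Fluor fluorescence (Ex 405/Em 525) after 30 min, before the luciferase read.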
Nrf2 inh = blocks Nrf2 signaling; A549 ARE-Fluc reporter, luciferase luminescence, 18-24 h; Potency, µM (titrated, usually from 46 µM), actives largely listed as inhibitors; 2.1% of 360,000 active; also: nearly all actives have a fitted effect of over 60% in size
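Nrf2 function is reported as luminescence of an ARE-controlled luciferase in A549 cells. Compounds were tested at several concentrations, and a CellTiter-Fluor read on the same wells flagged cytotoxicity.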
Rango dissoc inh = prevents RanGTP from dissociating the Rango-importin beta complex. O95149+P62826. Biochemical FRET Rango-importin beta, RanGTP-induced dissociation. Potency, µM (doses to about 46.1 µM). 0.071% of 340,000 active; calls by dose curve; also: nearly all actives have a fitted effect of over 45% in size
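Two FRET readings bracket the reaction: one 5 min after compound meets Rango–importin beta, another 45 min after RanGTP-RCC1 (0.6 uM Ran, 0.2 uM RCC1, 2 mM GTP) is added. Only the second defines inhibition.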
Rango complex inh = Rango-importin beta binding inhibition | Rango CFP/YFP FRET sensor + importin beta, 45 min | Potency, µM (highest dose often 92.2 µM) | 0.031% of 340,000 active | AID 540263; calls by dose curve; also: nearly all actives have a fitted effect of over 15% in size
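FRET biosensor Rango (snurportin 1 IBB between N-terminal EYFP and C-terminal Cerulean), 50 nM in PBS/1 mM DTT/0.02% Tween-20/0.1% BSA, preincubated 5 min RT with compound; 0.125 microM importin beta added, 45 min RT, CFP/YFP FRET ratio read.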
FLuc enzyme inh = counter-screen for Nrf2 inhibitors: firefly luciferase enzyme inhibition; shares compounds with Nrf2 inh; purified firefly luciferase, luminescence inhibition; Potency, µM (top dose mostly 57.5 µM), actives largely listed as inhibitors; 4% of 1,400 active; also: nearly all actives have a fitted effect of over 65% in size
Target sequence (P08659 whole entry, looked up): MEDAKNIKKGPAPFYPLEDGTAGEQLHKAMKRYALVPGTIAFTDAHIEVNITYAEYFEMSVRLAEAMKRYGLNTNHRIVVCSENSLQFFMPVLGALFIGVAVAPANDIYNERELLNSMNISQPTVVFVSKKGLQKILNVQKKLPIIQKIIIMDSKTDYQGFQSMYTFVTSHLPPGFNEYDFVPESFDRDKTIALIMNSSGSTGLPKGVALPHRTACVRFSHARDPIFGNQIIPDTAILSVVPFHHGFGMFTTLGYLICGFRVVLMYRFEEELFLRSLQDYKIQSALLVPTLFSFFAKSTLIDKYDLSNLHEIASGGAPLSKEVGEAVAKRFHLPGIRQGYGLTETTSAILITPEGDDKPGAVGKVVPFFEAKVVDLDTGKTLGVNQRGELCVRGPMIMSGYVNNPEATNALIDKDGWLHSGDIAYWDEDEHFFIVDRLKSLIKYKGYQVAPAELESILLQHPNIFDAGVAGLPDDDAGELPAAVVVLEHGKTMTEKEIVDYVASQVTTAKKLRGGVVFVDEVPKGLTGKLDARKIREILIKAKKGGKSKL
A549 tox-2 = counter-screen for Nrf2 inhibitors: cytotoxicity in A549 ARE cells; 2% of 1,400 active; A549 ARE-Fluc cells, cytotoxicity counterscreen; shares compounds with Nrf2 inh; Potency, µM (doses to about 46.1 µM), hits mostly inhibitors; AID 720523;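 also: cells exposed to compounds for 18 to 24 hours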
Nrf2 ARE inh = confirmation of Nrf2 inhibitors in A549 ARE reporter cells. Potency, µM (top dose mostly 46.1 µM), usual class: inhibitors. shares compounds with Nrf2 inh. 74% of 1,400 active. A549 ARE-firefly luciferase reporter, luminescence; also: nearly all actives have a fitted effect of over 65% in size
A number is an active result. Unless noted, calls follow the shape of the dose curve; as a rule, active = well fitted curve in the direction sought with a large enough effect; inconclusive = small, poorly fitted or top-dose-only effect, or another doubt; inactive = no such curve, though single readings can be large; an effect the other way counts as inactive or inconclusive.

For Cc1noc(C)c1S(=O)(=O)NCc1ccc(CN(C)C)cc1 the results were Nrf2 activator inactive, A549 tox-1 inactive, Nrf2 inh inactive, Rango dissoc inh inactive and Rango complex inh inactive.
For CCCNc1nc2c(c(=O)n(C)c(=O)n2C)n1Cc1cccc(C)c1 the results were Nrf2 activator inactive, A549 tox-1 inactive, Nrf2 inh 6.51µM, Rango dissoc inh inactive, Rango complex inh inactive, FLuc enzyme inh inactive, A549 tox-2 inactive and Nrf2 ARE inh 10.3µM.
For Cc1ccc(C)c(NC(=O)CN2C(=O)c3cccnc3Oc3ccc(C)cc32)c1 the results were Nrf2 activator inactive, A549 tox-1 inactive and Nrf2 inh inactive.
CCCOC(c1ccccc1)(c1ccc(C(F)(F)F)cc1)C(Oc1nc(C)cc(C)n1)C(=O)O (centres undefined) was read as Nrf2 activator inactive, A549 tox-1 inactive, Nrf2 inh 3.3µM, Rango dissoc inh inactive, Rango complex inh inactive, FLuc enzyme inh inactive, A549 tox-2 inactive and Nrf2 ARE inh 1.8µM.
Screening O=C1c2cc(S(=O)(=O)N3CCOCC3)ccc2-c2ccc(S(=O)(=O)N3CCOCC3)cc21 returned A549 tox-1 inactive and Nrf2 inh inactive.
Cc1cc(NC(=O)c2cc(Cl)ccc2Cl)ccc1-c1cc2ccccc2oc1=O was read as Nrf2 activator inactive, A549 tox-1 inactive, Nrf2 inh inconclusive, FLuc enzyme inh inactive, A549 tox-2 inactive and Nrf2 ARE inh inactive.
`CC1(c2ccc3ccccc3c2)NC(=O)N(CC(=O)N2CCN(Cc3ccc(C#N)cc3)CC2)C1=O` (centres undefined) gave Nrf2 activator inactive, A549 tox-1 inactive, Nrf2 inh 0.41µM, Rango dissoc inh inactive, Rango complex inh inactive, FLuc enzyme inh inactive, A549 tox-2 inactive and Nrf2 ARE inh 0.82µM.
`CCOC(=O)N1CCN(C(=O)c2ccc(Cn3c(=S)[nH]c4cc5c(cc4c3=O)OCO5)cc2)CC1` gave Nrf2 activator inactive, A549 tox-1 inconclusive, Nrf2 inh 9.2µM, Rango dissoc inh inactive, Rango complex inh inactive, FLuc enzyme inh inactive, A549 tox-2 inactive and Nrf2 ARE inh 8.2µM.
`CC(=O)N1N=C(c2ccc(NS(=O)(=O)c3ccccc3)cc2)CC1c1ccco1` (centres undefined) gave Nrf2 activator inactive, A549 tox-1 inactive, Nrf2 inh inactive, Rango dissoc inh inactive and Rango complex inh inactive.
Screening CCOc1ccc(S(=O)(=O)N(C)c2ccc(OCC(=O)Nc3nc4ccccc4s3)cc2)cc1 returned Nrf2 activator inactive, A549 tox-1 inactive, Nrf2 inh 2.31µM, Rango dissoc inh inactive, Rango complex inh inactive, FLuc enzyme inh inactive, A549 tox-2 inactive and Nrf2 ARE inh 9.2µM.
Screening Cc1cc(C)cc(C(=O)NC(=S)Nc2ccc(-c3cc4ccccc4oc3=O)cc2)c1 returned Nrf2 activator inactive, A549 tox-1 inactive, Nrf2 inh 3.7µM, Rango dissoc inh inactive, Rango complex inh inactive, FLuc enzyme inh inactive, A549 tox-2 inactive and Nrf2 ARE inh inconclusive.
S=C(NCC1CCCO1)NC1CCCCC1 (centres undefined) was read as Nrf2 activator inactive, A549 tox-1 inactive, Nrf2 inh inactive, Rango dissoc inh inactive and Rango complex inh inactive.
CCOCCn1c(N2CCN(c3ccccc3)CC2)nc2c1c(=O)n(C)c(=O)n2C was read as Nrf2 activator inactive, A549 tox-1 inactive, Nrf2 inh inactive, Rango dissoc inh inactive and Rango complex inh inconclusive.
Screening Cc1ccc(-c2csc(NC(=O)c3ccccc3F)c2C(=O)O)cc1 returned Nrf2 activator inactive, A549 tox-1 inactive, Nrf2 inh inconclusive, Rango dissoc inh inactive and Rango complex inh inactive.
